In PubChem BioAssay one finds composite z-score and composite Z-score data, which are given here for eleven compounds.

One assay concerns the target Albumin (Bos taurus) (UniProt P02769). Put plainly: compounds binding labelled BSA control protein – biochemical, small-molecule microarray, Alexa647 label, 635/667 nm fluorescence, artefact control for SMM control protein annotation, profiling panel (AID 1118).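 Note: score merges 667 nm emission intensity and signal-to-noise per printed compound spot.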 Conditions: BSA-A647 binding, fluorescence 635 nm, higher = more signal.
Assay [1] in a line: probe aXIP binding to arrayed compounds – biochemical, NeuroSMM set, 635/667 nm fluorescence, primary screen (AID 1119).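 Note: probe is the protein aXip251-270 applied at 1 µg/mL to compound-printed slides; binding of probe to printed compounds measured as 667 nm fluorescence plus signal to noise.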 Conditions: small-molecule microarray, higher = more signal, called active from +8 up or from −8 down.
The nature of assay [2]: probe aNOTCH3 binding on compound microarray – biochemical, small-molecule microarray, 635/667 nm fluorescence, primary screen (AID 1120).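 Note: probe is a biotin-tagged antibody raised against NOTCH3 rather than NOTCH3 protein; score merges spot fluorescence near 667 nm with spot signal to noise.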 Conditions: higher = more signal.
Assay [3] can be described thus: probe aNOTCH2 binding on compound microarray – biochemical, small-molecule microarray, 635/667 nm fluorescence, primary screen (AID 1121).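 Note: score merges feature fluorescence read at 667 nm with its signal to noise.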 Conditions: higher = more signal.
Assay [4] concerns the target Carbonic anhydrase 2 (Homo sapiens) (UniProt P00918). Put plainly: compounds binding carbonic anhydrase 2 – biochemical, small-molecule microarray, Alexa647-labelled CAII, profiling panel (AID 1122). Conditions: CAII-A647 binding fluorescence, higher = more signal.
Assay [5] is described as follows: COS7 lysate on small-molecule microarray, probe aHis, 635 nm (AID 1123).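 Note: z-score combines 667nm fluorescence intensity with signal-to-noise per printed compound spot.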 Conditions: COS7 cell lysate, fluorescence, higher = more signal.
Assay [6] in a line: probe aLAP1 signal on lysate-treated microarray – cell lysate, small-molecule microarray, COS7 lysate, primary screen (AID 1124).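 Note: lysate comes from COS7 cells expressing LAP1 and is applied at 0.3 µg/mL; score merges spot fluorescence near 667 nm with signal-to-noise over triplicate slides.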 Conditions: probe aLAP1, fluorescence, higher = more signal.
The test system of the next assay is Sam68 (KHDRBS1). Put plainly: compounds binding KHDRBS1 protein – biochemical, small-molecule microarray, 635 nm fluorescence, primary screen (AID 1125).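 Note: score merges 667 nm channel intensity with signal to noise over triplicate slides.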 Conditions: higher = more signal.
Assay [7] has as its system Chordin-like protein 2 (CHRDL2). Put plainly: compounds binding chordin-like 2 – biochemical, small-molecule microarray, 635 nm fluorescence, primary screen (AID 1126).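 Note: printed compound slides probed with Chrdl2 protein at 4 µg/mL for 1 h at 4 C; score merges 667 nm emission intensity with signal to noise over three replicate slides.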 Conditions: fluorescence 635 nm, higher = more signal.
Assay [8] has as its target Concanavalin-A (Canavalia ensiformis) (UniProt P02866). Put plainly: compounds binding concanavalin A lectin – biochemical, small-molecule microarray, Alexa647 label, 635 nm, artefact control for SMM control protein annotation, primary screen (AID 1127).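 Note: z combines 667 nm emission intensity with signal-to-noise across three replicate slides.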 Conditions: ConA-A647 binding fluorescence, higher = more signal.

Active and inactive are the calls of the source.

Albumin (Bos taurus), sequence (P02769 whole entry, looked up): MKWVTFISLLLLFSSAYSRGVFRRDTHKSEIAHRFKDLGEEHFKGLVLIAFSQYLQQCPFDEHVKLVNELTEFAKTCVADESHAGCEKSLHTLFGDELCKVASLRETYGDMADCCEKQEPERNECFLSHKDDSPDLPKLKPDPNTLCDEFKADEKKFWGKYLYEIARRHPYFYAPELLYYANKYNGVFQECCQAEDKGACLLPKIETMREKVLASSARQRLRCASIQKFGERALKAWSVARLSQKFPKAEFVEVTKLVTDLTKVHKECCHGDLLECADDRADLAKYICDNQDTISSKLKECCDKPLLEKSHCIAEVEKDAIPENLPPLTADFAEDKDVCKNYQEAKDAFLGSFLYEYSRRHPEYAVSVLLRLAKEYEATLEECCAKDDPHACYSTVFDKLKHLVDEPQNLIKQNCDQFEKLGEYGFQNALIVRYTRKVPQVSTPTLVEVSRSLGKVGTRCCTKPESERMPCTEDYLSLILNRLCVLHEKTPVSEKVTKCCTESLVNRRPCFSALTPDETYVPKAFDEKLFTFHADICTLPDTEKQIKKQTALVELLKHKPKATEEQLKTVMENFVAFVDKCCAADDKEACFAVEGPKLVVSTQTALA
Concanavalin-A (Canavalia ensiformis), sequence (P02866 whole entry, looked up): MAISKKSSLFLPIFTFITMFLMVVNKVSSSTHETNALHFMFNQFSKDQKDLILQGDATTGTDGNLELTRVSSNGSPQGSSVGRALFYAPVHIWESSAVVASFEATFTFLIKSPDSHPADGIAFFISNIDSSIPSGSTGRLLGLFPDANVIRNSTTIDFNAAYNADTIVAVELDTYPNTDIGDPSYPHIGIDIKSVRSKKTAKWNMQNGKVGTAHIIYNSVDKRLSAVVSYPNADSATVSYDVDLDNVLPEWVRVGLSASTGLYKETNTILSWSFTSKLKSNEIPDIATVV

For the compound `CCCCCCc1nc(-c2ccc(OC)nc2)cc2c1[Si](C(C)C)(C(C)C)O[C@H]2c1ccccc1`, the composite z-score is -0.807 with Albumin (Bos taurus); -0.0864 in assay [2]; -0.166 in assay [3]; -0.0224 in [4]; 0.0277 in assay [5]; -0.08 in assay [6]. The composite z-score with Sam68 (KHDRBS1) was -0.187; in assay [7], 1.12; in [8] it was 0.0837. For the same compound, the composite Z-score in assay [1] is 0.131 (inactive).
In the case of `COc1cccc(-c2cccc(=O)o2)c1`, the composite z-score was -0.172 with Albumin (Bos taurus); 0.366 in assay [2]; 0.38 in assay [3]; 0.111 in assay [4]; 0.175 in assay [5]; -0.0345 in assay [6]. Moreover, the results for the composite z-score (with Sam68 (KHDRBS1); in [7]; in [8]) were -0.579, 0.683 and -0.664, respectively. Besides, the composite Z-score in [1] is 2.41 (inactive).
On to `COc1ccc(C(O)C2C=CC3C(=O)N(Cc4ccccc4)C(=O)C3N2n2cnnc2)cc1OCc1ccccc1` (stereo not given), for which the composite z-score with Albumin (Bos taurus) was 0.799; in assay [2] it was 0.0493; in assay [3], -0.152; in assay [4], 0.771; in assay [5], 1.5; in [6] it was -0.276. Also, the composite z-score was 0.953 with Sam68 (KHDRBS1), -0.34 in [7] and 0.681 in [8]. For the same compound, in assay [1], the composite Z-score is -1.19 (inactive).
`CN1C(=O)C2C=CC(C(O)c3ccccc3)N(N(c3ccccc3)c3ccccc3)C2C1=O` (stereo not given): the composite z-score with Albumin (Bos taurus) was determined as 0.273; in assay [2], 0.215; in [3] it was 0.105; in assay [4], 0.763; in assay [5] it was 0.321; in assay [6], 1.34. Besides, the values for the composite z-score (in the assay on Sam68 (KHDRBS1); in assay [7]; in [8]) were -0.494, 0.781 and -0.529, respectively. Moreover, the composite Z-score in assay [1] was 0.22 (inactive).
With `O=C1N[C@@H](Cc2ccccc2)C(=O)N2[C@@H]1C[C@@H](C(=O)O)[C@H]2c1cccc(OCCO)c1`, the composite z-score is 0.0429 with Albumin (Bos taurus); -0.0362 in [2]; -0.124 in [3]; 0.733 in assay [4]; 0.514 in assay [5]; 0.256 in [6]. The values for the composite z-score (with Sam68 (KHDRBS1); in assay [7]; in assay [8]) were 1.22, 0.992 and 0.311, respectively. Further, in [1], the composite Z-score is 0.108 (inactive).
For the compound `CN1C(=O)C2C=CC(C(O)c3ccco3)N(Nc3ccccc3)C2C1=O` (stereo not given), the composite z-score with Albumin (Bos taurus) is -0.152; in assay [2], 0.0974; in assay [3], -0.0267; in assay [4], 0.803; in assay [5], -0.039; in [6] it was 0.574. In addition, the composite z-score was determined as 0.68 in the assay with Sam68 (KHDRBS1), 0.685 in assay [7] and 0.477 in [8]. In addition, the composite Z-score in assay [1] is 0.472 (inactive).
`CCCC=C(CCC)[C@@H](NC(=O)c1cccs1)c1ccc(C(F)(F)F)cc1`: the composite z-score with Albumin (Bos taurus) was 0.868; in [2] it was 0.224; in [3], -0.0027; in [4] it was 0.173; in assay [5] it was 0.0705; in assay [6], 0.156. The composite z-score with Sam68 (KHDRBS1) is 1.23; in assay [7] it was -0.595; in assay [8] it was 0.79. Also, the composite Z-score in [1] was 0.23 (inactive).
For the compound `C[N+](C)(C)CCCCCCNC(=O)[C@@H]1C[C@@H]2C(=O)N[C@@H](Cc3ccccc3)C(=O)N2[C@@H]1c1cccc(OCCO)c1`, the composite z-score in the assay with Albumin (Bos taurus) is 0.358; in assay [2], 0.0628; in [3], -0.132; in assay [4], 0.668; in assay [5] it was 1.59; in [6], 0.591. Further, the composite z-score in the assay with Sam68 (KHDRBS1) came to 1.05; in [7] it was 1.27; in assay [8] it was 0.622. Further, in assay [1], the composite Z-score was 0.6 (inactive).
Consider `COc1cc2c(cc1OC)CN(C(=O)[C@H]1[C@@H]3C(=O)O[C@@H](c4ccccc4)[C@@H](c4ccccc4)N3[C@@H](c3ccc(O)cc3)[C@]13C(=O)Nc1ccc(C#CCCO)cc13)CC2`, for which the composite z-score with Albumin (Bos taurus) is 0.184; in [2], 0.176; in assay [3], -0.0474; in [4], 0.213; in assay [5], 1.46; in [6], 0.127. Also, the composite z-score in the assay with Sam68 (KHDRBS1) came to 1.24; in [7] it was 0.077; in [8], 0.964. Moreover, in assay [1], the composite Z-score is 0.274 (inactive).
In the case of `O=C1C[C@@](C(=O)NCCN2CCOCC2)(c2ccc([N+](=O)[O-])cc2)[C@@H](c2ccc(CO)cc2I)N1CC12CC3CC(CC(C3)C1)C2`, the composite z-score with Albumin (Bos taurus) is -0.091; in assay [2], 0.0842; in assay [3], -0.037; in [4], 0.584; in [5], 1.77; in assay [6], 0.811. The composite z-score in the assay on Sam68 (KHDRBS1) was determined as 1.33; in assay [7], 0.392; in assay [8] it was 0.987. Moreover, the composite Z-score in assay [1] is 0.0692 (inactive).
For the compound `CNS(=O)(=O)c1ccc(C)cc1`, the composite z-score in the assay with Albumin (Bos taurus) is -0.189; in assay [2] it was -0.185; in assay [3], -0.0761; in [4] it was -0.0894; in assay [5], 0.284; in assay [6], 0.291. Moreover, the composite z-score in the assay with Sam68 (KHDRBS1) was 0.667; in [7], 1.07; in assay [8], 0.613. In addition, the composite Z-score in assay [1] is 0.348 (inactive).
